Source: PubChem BioAssay
The entries come from a sample that favours hits as a whole.
LmPK inh = qHTS Assay for Inhibitors of Leishmania Mexicana Pyruvate Kinase (LmPK). Q27686. purified LmPK, Kinase-Glo ATP luminescence, 1 h. Potency, µM (highest dose often 57.5 µM), inactives show at the top dose activity change, negative = inhibition, actives largely listed as inhibitors. 0.37% of 290,000 active. AID 1721, 2009; active = well fitted curve in the direction sought with a large enough effect; inconclusive = small, poorly fitted or top-dose-only effect, or another doubt; inactive = no such curve, though single readings can be large; an effect the other way counts as inactive or inconclusive; note: potency is the fitted concentration of half-maximal effect; % is set by controls: 0 for no effect and ±100 for the full control effect
Target sequence (Q27686 whole entry, looked up): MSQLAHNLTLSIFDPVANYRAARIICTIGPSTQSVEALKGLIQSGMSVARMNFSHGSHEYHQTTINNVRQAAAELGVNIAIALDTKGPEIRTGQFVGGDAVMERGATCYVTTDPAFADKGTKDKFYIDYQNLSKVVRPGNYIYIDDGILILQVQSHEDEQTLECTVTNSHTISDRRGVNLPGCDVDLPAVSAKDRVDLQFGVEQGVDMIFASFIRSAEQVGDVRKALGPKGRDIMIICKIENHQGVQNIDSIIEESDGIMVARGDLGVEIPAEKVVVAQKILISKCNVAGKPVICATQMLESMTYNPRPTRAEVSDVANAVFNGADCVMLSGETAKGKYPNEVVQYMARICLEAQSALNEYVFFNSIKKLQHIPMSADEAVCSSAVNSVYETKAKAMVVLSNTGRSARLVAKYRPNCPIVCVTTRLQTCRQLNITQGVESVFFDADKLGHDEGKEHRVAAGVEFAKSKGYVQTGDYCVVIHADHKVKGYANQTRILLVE
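Kinase-Glo luminescence read after 1 h RT reaction of 0.1 nM LmPK with 0.5 mM PEP and 0.1 mM ADP. Activity scaled between uninhibited and enzyme-free controls.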
TbPYK inhibitor = qHTS of Trypanosoma Brucei Inhibitors. pyruvate kinase (Trypanosoma brucei), Q57TT1. TbPYK enzyme, Kinase-Glo Plus ATP luminescence, 45 min. Potency, µM (series often up to 76.8 µM), inactives show at the highest dose activity, negative = inhibition, usual class: inhibitors. 0.12% of 410,000 active. AID 624173, 2012; active = well fitted curve in the direction sought with a large enough effect; inconclusive = small, poorly fitted or top-dose-only effect, or another doubt; inactive = no such curve, though single readings can be large; an effect the other way counts as inactive or inconclusive; note: potency is the fitted concentration of half-maximal effect; % is set by controls: 0 for no effect and ±100 for the full control effect; nearly all actives have a fitted effect of over 50% in size
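T. brucei PYK with substrate was exposed to pin-transferred compounds across a concentration series, then started with 130 uM ADP (final). After 45 min at room temperature, Kinase-Glo Plus luminescence was read, normalized and curve-fitted.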
Cycloheximide cs = Cycloheximide Counterscreen for Small Molecule Inhibitors of Shiga Toxin. AID 2314, 2010. cell reporter, cycloheximide protein synthesis inhibition counterscreen. 12% of 300,000 active. max response, %; in the data active = max response mostly above about 13%, no sharp cut-off; inactive = mostly below about 14%; note: read at 38.3 µM for the half of the compounds with a filed dose; 0% is about no effect
NS1 inh = qHTS Assay for Inhibitors of Influenza NS1 Protein Function | Potency, µM (highest dose often 46.1 µM), for the others: at the top dose activity, positive = more growth | 0.4% of 270,000 active; note: potency is the fitted concentration of half-maximal effect; actives are rising curves; nearly all actives have a fitted effect of over 50% in size
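S. cerevisiae expressing influenza A NS1, grown in glucose, washed, then diluted 1:100 into pH 6.0 -URA galactose medium with 23 nl compound. Growth recovery read as OD600; NS1-free strain serves as control.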
Shiga toxin inh = A qHTS for Small Molecule Inhibitors of Shiga Toxin. 9.2% of 290,000 active. Vero cells, Shiga toxin protein synthesis inhibition reporter. inhibition, % at 38.7 µM; in the data active = inhibition mostly above about 28%, no sharp cut-off; inactive = mostly below about 43%; note: 0% is about no effect
SARS PLP yeast = qHTS of Yeast-based Assay for SARS-CoV PLP | S. cerevisiae expressing SARS-CoV PLpro, growth rescue | Potency, µM (highest dose often 32.9 µM), for the others: at the top dose activity, positive = growth rescue, usual class: activators | 0.19% of 330,000 active; note: potency is the fitted concentration of half-maximal effect; 0% is about no effect; nearly all actives have a fitted effect of over 55% in size
* = called active by the depositor; u = inconclusive; x = not tested or not shown; [ ] = another dose, or the depositor's remark. Unless noted, calls come from the whole dose curve.

SMILES | LmPK inh | TbPYK inhibitor | Cycloheximide cs | NS1 inh | Shiga toxin inh | SARS PLP yeast
O=C(Nc1ccc2c(c1)OCO2)C1CC(=O)N(c2ccccc2)C1 (centres undefined) | -2% | 2% | -1 | -6% | -5 | 0%
Cc1ccc(C)c(/C=N/Nc2ccccn2)c1 | 4% | 2% | 20* | x | 53* | 1%
CCN(CC)c1ccc(NC(=O)COc2ccccc2C#N)cc1S(=O)(=O)Nc1ccc(OC)cc1 | 4% | -13% | 10 | 13% | 44* | 8%
CC(C)[C@H](NC(=O)c1ccco1)C(=O)OCC(=O)N1CC(=O)Nc2ccccc21 | 1% | 6% | -1 | x | 20 | -5%
CCOc1ccc2nc(NC(=O)c3ccc(OCC4CCCO4)cc3)sc2c1 (centres undefined) | -2% | -2% | 35* | 1% | 36* | 12%
O=C(Nc1ccccn1)C(=O)N1CCCCC1 | 5% | -3% | 22 | 4% | 47* | -5%
O=C(NCCOc1ccc(Cl)cc1)c1ccco1 | 7% | -16% | 2 | -28% | 11 | -4%
Cc1cc(NC(=O)c2cccc(Cl)c2)n[nH]1 | x | 0% | x | x | x | -4%
CCOC(=O)c1sc(NC(=S)NC(=O)c2ccc(OC)cc2)nc1C | 0% | -6% | 10 | -14% | 8 | 0%
COc1ccc(-c2noc(CN(C)C(=O)c3ccco3)n2)cc1 | 0% | 1% | 23 | 1% | 35 | 1%
Cc1oc(C)c(C(=O)Nc2ccccc2)c1C | x | x | 48 | x | 14 | x
CCc1ccccc1NC(=O)[C@@H]1CCC(=O)N1C1OC(=O)c2ccccc21 (some centres undefined) | 7% | -4% | -3 | -7% | -9 | 6%
Cc1cc(NCCN2CCOCC2)n2ncc(-c3ccccc3)c2n1 | 1% | 0% | 28* | -12% | 41* | 2%
O=C(COc1ccc(Cl)cc1)Nc1ccc(Cl)cn1 | 1% | 2% | 26* | 1% | 34 | -8%
CCOC(=O)C(C)Sc1ncc(-c2ccc(Cl)cc2)cn1 (centres undefined) | 2% | 10% | 13* | -18% | -11 | -11%
Nc1cccc(-c2ccc(CO)o2)c1 | -2% | -6% | 31* | 5% | 68* | 0%
CN(Cc1ccccc1)C(=O)c1ncn2c1C(=O)N(C)CC2 | x | 0% | x | x | x | x
Cc1ccc[n+](CC(=O)c2cc3ccccc3oc2=O)c1 | -1% | 5% | 25* | -10% | 30 | -4%
CCOC(=O)Cc1csc(NC(=O)c2ccc3ncsc3c2)n1 | 1% | 6% | 29* | 4% | 83* | -1%
CCOc1ccc(NCc2cccn2-c2nnc(N3CCC(C(=O)NCCCN4C(C)CCCC4C)CC3)s2)cc1 (centres undefined) | 0% | 7% | 9 | -17% | 17 | 1%
NC(=Nc1ccc(Cl)cc1)c1ccccc1 | 2% | -6% | 26* | x | 40 | -3%
O=C(Nc1ccc(NC(=O)c2cccc([N+](=O)[O-])c2)cc1)c1cccc([N+](=O)[O-])c1 | 11% | 0% | 30* | -33% | x | 9%
COc1ccccc1Nc1nc(N)nc(CCl)n1 | -2% | 5% | 21* | 6% | 39* | -1%
COc1ccc(NC(=O)[C@H](C)NS(=O)(=O)c2ccc(NC(C)=O)cc2)cc1Cl | x | 1% | x | x | x | x
O=C(N/N=C1/CCSC1)c1cccc([N+](=O)[O-])c1 | 1% | 0% | -1 | 6% | 50* | -1%
SMILES | LmPK inh | TbPYK inhibitor | Cycloheximide cs | NS1 inh | Shiga toxin inh | SARS PLP yeast
CC1CCN(C(=O)CCC(=O)N2CC(C)Oc3ccccc32)CC1 (centres undefined) | -4% | -6% | 0 | -1% | 11 | -3%
N#Cc1ccsc1NC(=O)C1=COCCO1 | x | -9% | x | x | x | -5%
O=C(N/N=C/c1cccnc1)c1ccc([N+](=O)[O-])cc1 | -5% | -4% | -2 | 10% | 19 | -6%
COc1ccccc1CC(=O)Nc1ccc2c(C)cc(=O)oc2c1 | -5% | 0% | 2 | 20% | 12 | -6%
CCN(CC)S(=O)(=O)c1ccc2c(c1)N(CC(=O)Nc1c(C)cc(C)cc1C)C(=O)C1CCCN21 (centres undefined) | x | -8% | x | x | x | x
N#C/C(C(=O)Oc1ccccc1)=C1\C=CC=CN1 | -2% | 5% | 44* | -14% | 60* | 6%
CC(=O)N1CCN(c2ccc(NC(=O)c3cccc(C)c3)cc2)CC1 | -1% | 2% | 13* | 9% | x | 4%
Cc1ccc(NC(=O)CSc2n[nH]c(-c3ccco3)n2)cc1 | -8% | 4% | 28* | 2% | 45 | -2%
Clc1cccc2sc(N3CCCCC3)nc12 | -6% | -1% | 32* | -7% | 82* | -5%
O=C1C2CCN(CC2)[C@@H]1Cc1ccc2ccccc2c1O | 4% | 1% | 33* | 3% | 40* | 7%
O=C(Cn1ncc2ccsc2c1=O)N1CCN(c2ccc(F)cc2)CC1 | x | -1% | x | x | x | x
NC(=O)c1sc2nccc(Nc3ccccc3)c2c1N | -28% | u | 15* | 7% | 49 | -7%
Cc1ccc(-n2ncc3c(Nc4ccc5c(c4)OCCO5)ncnc32)cc1C | x | -19% | x | x | x | x
O=C(NCCC1=CCCCC1)c1cc2ccccc2oc1=O | 4% | -3% | 19* | -4% | 67* | 0%
N#Cc1c(N)nc(SCc2ccccc2)c(C#N)c1-c1ccco1 | 0% | -9% | 15* | -41% | 6 | 3%
COC(=O)c1sc(C(=O)OC)c(C(=O)OC)c1C(=O)OC | 0% | -4% | -4 | 2% | -3 | -18%
Cc1cccc(NC(=O)CSc2cn(CC(=O)N3CCC(C)CC3)c3ccccc23)c1C | x | 3% | x | x | x | x
O=C1CCN(Cc2ccccc2)CCN1[C@H](CO)c1ccccc1 | -5% | 2% | 1 | -1% | -1 | 4%
COc1ccccc1C(c1c(N)n(C)c(=O)n(C)c1=O)C(C)[N+](=O)[O-] (centres undefined) | -3% | -5% | 44* | -6% | 94* | 0%
CC(C)CC(N)c1csc(NC(=O)Nc2ccccc2C(C)(C)C)n1 (centres undefined) | x | 2% | x | x | x | x
N#CCCN(Cc1ccccc1)C(C(=O)NC1CCCCC1)C1CC1 (centres undefined) | x | 1% | x | x | x | x
O=c1ccc(N=Nc2ccccc2)ccc1O | u | u | 23* | -99% | 33 | -7%
C(=N\N=C\c1ccncc1)/c1ccncc1 | x | 3% | x | x | x | -4%
c1ccc(OCc2nc(-c3cccs3)no2)cc1 | 1% | 2% | 45* | -12% | 76* | 2%
CCCCCC(=O)NC(=S)Nc1ccc(NC(=O)c2ccco2)cc1 | 3% | -4% | -1 | -15% | 10 | -13%
CCc1c(C)sc(NC(=O)c2ccco2)c1C#N | -1% | -3% | 37* | -54% | 69* | -13%
